Data as given in PubChem BioAssay (NCI).
The panel holds about 83,000 compounds, 20% with a hit somewhere; the sample as a whole holds those more often.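 Single-concentration screen, 48 h exposure, 96-well plates. Endpoint: percent growth. Below 10 = active.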 Active and inactive are the calls of the source.

What was measured:
Assay in all cases: NCI-60 one-dose screen, 48 h (100 = growth as untreated, 0 = no growth, -100 = all killed)
Details in all cases: 10 µM unless noted
HCT-15 colon = tested on: HCT-15 colon
HT29 colon = tested on: HT29 colon
SNB-75 CNS = tested on: SNB-75 CNS
SNB-19 CNS = tested on: SNB-19 CNS
U251 CNS = tested on: U251 CNS
PC-3 prostate = tested on: PC-3 prostate
SK-MEL-5 melanoma = tested on: SK-MEL-5 melanoma
UACC-62 melanoma = tested on: UACC-62 melanoma
LOX IMVI melanoma = tested on: LOX IMVI melanoma
SK-MEL-28 melanoma = tested on: SK-MEL-28 melanoma
SK-MEL-2 melanoma = tested on: SK-MEL-2 melanoma
EKVX NSCLC = tested on: EKVX NSCLC
SN12C renal = tested on: SN12C renal
UO-31 renal = tested on: UO-31 renal
TK-10 renal = tested on: TK-10 renal
ACHN renal = tested on: ACHN renal
CAKI-1 renal = tested on: CAKI-1 renal
A498 renal = tested on: A498 renal
CCRF-CEM leukemia = tested on: CCRF-CEM leukemia
MOLT-4 leukemia = tested on: MOLT-4 leukemia

Measured: growth

CCCCCCCC(=O)OCC/C=C/C1OC1C1OC(=O)/C=C\C=C\C(=O)N(C(C)=O)C(=O)/C=C(/C)CCC2OC2C1OC(=O)NC(C)=O (stereo not drawn)
inactive: HCT-15 colon 84.1% | HT29 colon 50.8% | SNB-75 CNS 79.3% | SNB-19 CNS 179% | U251 CNS 69.8% | PC-3 prostate 84.5% | SK-MEL-5 melanoma 67.5% | UACC-62 melanoma 68% | LOX IMVI melanoma 54% | SK-MEL-28 melanoma 87.1% | SK-MEL-2 melanoma 89.8% | EKVX NSCLC 83.5% | SN12C renal 63.2% | UO-31 renal 69% | TK-10 renal 37.5% | ACHN renal 29.2% | CAKI-1 renal 71% | A498 renal 90.7%

CCN1C(=O)N(CC)C2Nn3c(s/c(=C\c4ccc(OC)cc4)c3=O)=NC21 (stereo not drawn)
inactive: HCT-15 colon 32.2% | HT29 colon 83.1% | SNB-19 CNS 53.1% | U251 CNS 39.3% | PC-3 prostate 44.1% | SK-MEL-5 melanoma 47.6% | UACC-62 melanoma 34.1% | LOX IMVI melanoma 53.6% | SK-MEL-28 melanoma 62.8% | SK-MEL-2 melanoma 51.9% | EKVX NSCLC 82.2% | SN12C renal 62.6% | UO-31 renal 48.6% | TK-10 renal 11.2% | ACHN renal 42.7% | CAKI-1 renal 31.9% | CCRF-CEM leukemia 53.2%
active: SNB-75 CNS 8.85% | A498 renal -2.46%

C[C@@H](Nc1ncnc2ccc(-c3cnc(N)nc3)cc12)c1ccc(F)cc1
active: A498 renal -13.5%
inactive: HCT-15 colon 88.6% | HT29 colon 84.9% | SNB-75 CNS 69.5% | SNB-19 CNS 76.1% | U251 CNS 80.9% | PC-3 prostate 69.1% | SK-MEL-5 melanoma 73.2% | UACC-62 melanoma 69.2% | LOX IMVI melanoma 78.4% | SK-MEL-28 melanoma 92.5% | SK-MEL-2 melanoma 101% | EKVX NSCLC 36.7% | SN12C renal 33.9% | UO-31 renal 35.1% | TK-10 renal 21.4% | ACHN renal 41.5% | CAKI-1 renal 40.6% | CCRF-CEM leukemia 95.3%

N#CC(C(=O)/C(=N/NC(=O)c1ccccc1O)C(C#N)c1ccccc1)c1ccccc1 (stereo not drawn)
active: U251 CNS 6.45%
inactive: HCT-15 colon 43.1% | HT29 colon 101% | SNB-75 CNS 18% | SNB-19 CNS 33.2% | PC-3 prostate 55.2% | SK-MEL-5 melanoma 81.7% | UACC-62 melanoma 21.7% | LOX IMVI melanoma 44.7% | SK-MEL-28 melanoma 83.7% | SK-MEL-2 melanoma 68.6% | EKVX NSCLC 76.7% | SN12C renal 52.5% | UO-31 renal 29.4% | TK-10 renal 69.7% | ACHN renal 31% | CAKI-1 renal 82.5% | A498 renal 30.9%

CN(CCN(C)c1ccc(C(=N)N)cc1)c1ccc(C(=N)N)cc1
inactive: HCT-15 colon 102% | HT29 colon 108% | SNB-75 CNS 99.6% | SNB-19 CNS 121% | U251 CNS 95.4% | PC-3 prostate 81.3% | SK-MEL-5 melanoma 92% | UACC-62 melanoma 78.7% | LOX IMVI melanoma 99.9% | SK-MEL-28 melanoma 108% | SK-MEL-2 melanoma 94.4% | EKVX NSCLC 94.4% | SN12C renal 74.3% | UO-31 renal 79.8% | TK-10 renal 115% | ACHN renal 105% | CAKI-1 renal 68.6% | A498 renal 71.4%
active: CCRF-CEM leukemia -72%

Brc1ccc2[nH]cc(-c3cncn3CCc3ccccc3)c2c1
active: TK-10 renal -60.4%
inactive: HCT-15 colon 52.8% | HT29 colon 65.6% | SNB-75 CNS 36.7% | SNB-19 CNS 65.6% | U251 CNS 55.7% | PC-3 prostate 53.9% | SK-MEL-5 melanoma 10.4% | UACC-62 melanoma 52.9% | LOX IMVI melanoma 64.1% | SK-MEL-28 melanoma 69.6% | SK-MEL-2 melanoma 55.8% | EKVX NSCLC 36.6% | SN12C renal 59.1% | UO-31 renal 52.7% | ACHN renal 65.7% | CAKI-1 renal 35.4% | A498 renal 29.3% | CCRF-CEM leukemia 57.9% | MOLT-4 leukemia 48.6%

COc1ccc(/C=C/c2nc(Nc3ccc(S(=O)(=O)Nc4cc(C)on4)cc3)c3ccccc3n2)cc1
active: A498 renal 1.73%
inactive: HCT-15 colon 48.8% | HT29 colon 69.3% | SNB-75 CNS 74.7% | SNB-19 CNS 83.2% | U251 CNS 74.5% | PC-3 prostate 74.7% | SK-MEL-5 melanoma 43.5% | UACC-62 melanoma 17.5% | LOX IMVI melanoma 31.5% | SK-MEL-28 melanoma 91.7% | SK-MEL-2 melanoma 75.8% | EKVX NSCLC 71.6% | SN12C renal 82.3% | UO-31 renal 50.3% | TK-10 renal 71.5% | ACHN renal 54.2% | CAKI-1 renal 49.4% | CCRF-CEM leukemia 49% | MOLT-4 leukemia 70.6%

CCOC(=O)c1cc(C(=O)c2ccc(OC)c(OC)c2)n2c1ccc1ccccc12
inactive: HCT-15 colon 84.5% | HT29 colon 103% | SNB-75 CNS 48.5% | SNB-19 CNS 94% | U251 CNS 96.2% | PC-3 prostate 81.7% | SK-MEL-5 melanoma 89.8% | UACC-62 melanoma 74.3% | LOX IMVI melanoma 85.1% | SK-MEL-28 melanoma 106% | SK-MEL-2 melanoma 104% | EKVX NSCLC 76.1% | SN12C renal 83.7% | UO-31 renal 58.4% | TK-10 renal 154% | ACHN renal 91% | CAKI-1 renal 64.6% | A498 renal 97.1% | CCRF-CEM leukemia 94% | MOLT-4 leukemia 89.6%

COc1cc2c(c(OC)c1OC)-c1ccc(NNC(=S)N(Cc3cccc(C[N+](Cc4cccc(CNC56CC7CC(CC(C7)C5)C6)c4)(Cc4cccc(CNC56CC7CC(CC(C7)C5)C6)c4)Cc4cccc(CN(C(=S)NNc5ccc6c(cc5=O)[C@@H](NC(C)=O)CCc5cc(OC)c(OC)c(OC)c5-6)C56CC7CC(CC(C7)C5)C6)c4)c3)C34CC5CC(CC(C5)C3)C4)c(=O)cc1[C@@H](NC(C)=O)CC2 (stereo partly drawn)
inactive: SNB-75 CNS 31.7% | SNB-19 CNS 16% | PC-3 prostate 12.2% | UACC-62 melanoma 15.5% | SK-MEL-28 melanoma 33.3% | EKVX NSCLC 44.7% | SN12C renal 12.2% | UO-31 renal 39.7% | TK-10 renal 48.7% | ACHN renal 44.4% | CAKI-1 renal 29%
active: HCT-15 colon 9.96% | HT29 colon -5.79% | U251 CNS 5.78% | SK-MEL-5 melanoma -94.2% | LOX IMVI melanoma -20.1% | SK-MEL-2 melanoma -20.3% | A498 renal -5.83% | CCRF-CEM leukemia -6.54% | MOLT-4 leukemia -17%

O=C(Cn1c(C(=O)c2ccccc2)nc2ccccc21)c1ccc(F)cc1
inactive: HCT-15 colon 44.4% | HT29 colon 23.3% | SNB-75 CNS 48.4% | SNB-19 CNS 74.5% | U251 CNS 55.1% | PC-3 prostate 78.2% | SK-MEL-5 melanoma 60.7% | UACC-62 melanoma 37.1% | LOX IMVI melanoma 61.3% | SK-MEL-28 melanoma 54% | SK-MEL-2 melanoma 60.7% | EKVX NSCLC 83.2% | SN12C renal 77.9% | UO-31 renal 80.6% | TK-10 renal 67.7% | ACHN renal 95.8% | CAKI-1 renal 42.6% | A498 renal 86.5% | CCRF-CEM leukemia 57.1% | MOLT-4 leukemia 21.3%

Cc1nn(-c2ccccc2)c(Cl)c1/C=C/C(=O)c1ccc(F)cc1
active: CCRF-CEM leukemia 4.52%
inactive: HCT-15 colon 73.9% | HT29 colon 91.1% | SNB-75 CNS 97.9% | SNB-19 CNS 87% | U251 CNS 75.9% | PC-3 prostate 78.7% | SK-MEL-5 melanoma 91.7% | UACC-62 melanoma 65.2% | LOX IMVI melanoma 76.5% | SK-MEL-28 melanoma 105% | SK-MEL-2 melanoma 92.8% | EKVX NSCLC 93.1% | SN12C renal 88.9% | UO-31 renal 79.1% | TK-10 renal 101% | ACHN renal 97.5% | CAKI-1 renal 95.9% | A498 renal 81.5% | MOLT-4 leukemia 20.7%

Cn1ccc2c1CC1CN(Cc3ccco3)C(=O)C1C2C(=O)O (stereo not drawn)
inactive: HCT-15 colon 95.8% | HT29 colon 101% | SNB-75 CNS 74.3% | SNB-19 CNS 98% | U251 CNS 97.3% | PC-3 prostate 100% | SK-MEL-5 melanoma 102% | UACC-62 melanoma 95.5% | LOX IMVI melanoma 94.6% | SK-MEL-28 melanoma 101% | SK-MEL-2 melanoma 99.2% | EKVX NSCLC 91.1% | SN12C renal 97.2% | UO-31 renal 89.6% | TK-10 renal 102% | ACHN renal 105% | CAKI-1 renal 94.1% | A498 renal 98.3% | CCRF-CEM leukemia 105% | MOLT-4 leukemia 103%

COc1ccc(OC)c(CCn2cncc2-c2c[nH]c3ccccc23)c1
active: SNB-75 CNS 3.33%
inactive: HCT-15 colon 71.4% | HT29 colon 86.6% | SNB-19 CNS 85.1% | U251 CNS 87.8% | PC-3 prostate 71.4% | SK-MEL-5 melanoma 49.7% | UACC-62 melanoma 59.2% | LOX IMVI melanoma 79.6% | SK-MEL-28 melanoma 90.3% | SK-MEL-2 melanoma 73.5% | EKVX NSCLC 64.8% | SN12C renal 72% | UO-31 renal 46.6% | TK-10 renal 149% | ACHN renal 76.7% | CAKI-1 renal 66.7% | A498 renal 61.8% | CCRF-CEM leukemia 68.1% | MOLT-4 leukemia 75.3%

N#C/C(=C\c1ccc(C(F)(F)F)cc1)c1cc2ccccc2[nH]1
inactive: HCT-15 colon 92.5% | HT29 colon 99.7% | SNB-75 CNS 89% | SNB-19 CNS 102% | U251 CNS 105% | PC-3 prostate 93.9% | SK-MEL-5 melanoma 95.6% | UACC-62 melanoma 95.1% | LOX IMVI melanoma 99.7% | SK-MEL-28 melanoma 102% | SK-MEL-2 melanoma 96.1% | EKVX NSCLC 97.6% | SN12C renal 99.2% | UO-31 renal 92.9% | TK-10 renal 140% | ACHN renal 104% | CAKI-1 renal 83.6% | A498 renal 90.3% | CCRF-CEM leukemia 98.1% | MOLT-4 leukemia 91.5%
